Screening data from PubChem BioAssay.
Marburg entry inh: blocks Marburg virus binding to or entry into cells. Potency, µM (top dose mostly 37.8 µM), most hits filed as inhibitors. 300,000 tested, 1.8% active. AID 540276. Marburg virus pseudotyped entry inhibition, cell reporter; calls by dose curve; tested in HEK293 cells
VACV Venus inh: inhibitors of vaccinia virus (Venus reporter); Vaccinia virus Venus reporter expression, fluorescence; Potency, µM (series often up to 36.5 µM), usual class: inhibitors; 330,000 tested, 0.46% active; AID 720580; calls by dose curve; tested in A549 cells; also: nearly all actives have a fitted effect of over 30% in size
Vaccinia mCherry: vaccinia inhibition (mCherry reporter); Potency, µM (highest dose often 36.5 µM), usual class: inhibitors; Vaccinia virus mCherry reporter infection, fluorescence; AID 720579; 310,000 tested, 0.63% active; calls by dose curve; tested in A549 cells; also: nearly all actives have a fitted effect of over 35% in size
Lassa entry inh: inhibitors of Lassa virus binding or cell entry. Lassa virus pseudotype entry inhibition, cell reporter. Potency, µM (doses to about 37.9 µM), usual class: inhibitors. 300,000 tested, 1.2% active. AID 540256; calls by dose curve; tested in HEK293 cells; also: nearly all actives have a fitted effect of over 50% in size
HCV inh: HCV inhibition | Huh7.5.1 HCVcc-Cre infection, luciferase reporter, 44 h | Potency, µM (doses to about 41.8 µM), most hits filed as inhibitors | 340,000 tested, 3.4% active | AID 651820
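HCVcc-Cre virus at an moi near 0.5 was added right after compound to cells cultured 4 h from seeding (1,000 cells/well). Luciferase activity was determined 44 h later, 15 min after substrate addition at RT.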
HCV inh confirm: HCV inhibition, cherry-pick confirmation; shares compounds with HCV inh; AID 720575; HCVcc-Cre infectious virus cell assay, luciferase, inhibition; 640 tested, 78% active; Potency, µM (highest dose often 41.8 µM), usual class: inhibitors; also: nearly all actives have a fitted effect of over 80% in size
HCV host tox: toxic to HCV host cells, flagging false HCV inhibitors. shares compounds with HCV inh. HCV host cell line cytotoxicity counterscreen. Potency, µM (highest dose often 41.8 µM), hits mostly inhibitors. 640 tested, 22% active;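 also: 44 h compound exposure; nearly all actives have a fitted effect of over 55% in size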
Numbers stand for hits; – = inactive; ? = inconclusive; · = no result shown; ! = not confirmed by another sample. This is a sample that favours compounds with a hit; in the whole collection about 4.6% have one here. Unless noted, calls follow the shape of the dose curve; as a rule, active = well fitted curve in the direction sought with a large enough effect; inconclusive = small, poorly fitted or top-dose-only effect, or another doubt; inactive = no such curve, though single readings can be large; an effect the other way counts as inactive or inconclusive.

SMILES	Marburg entry inh	VACV Venus inh	Vaccinia mCherry	Lassa entry inh	HCV inh	HCV inh confirm	HCV host tox
CCCCCn1c(=O)c(C(=O)NCc2ccco2)c(O)c2ccccc21	–	–	–	–	?	25µM	?
O=[N+]([O-])c1ccccc1Oc1ccc(S(=O)(=O)N2CCOCC2)cc1	·	·	·	·	7.94µM	?	–
Cc1cc(Cl)c2oc(C(=O)N3CCN(C(=O)c4ccco4)CC3)c(C)c2c1	·	·	·	·	?	?	–
COC(=O)c1c(SCC(=O)Nc2cccc(Cl)c2C)[nH]c2ccccc2c1=O	·	–	–	–	·	·	·
CN1C(=O)N=C2N=CN(C)C2C1=O (configuration not stated)	–	·	·	·	·	·	·
C/C(=N\NC(=O)C1COc2ccccc2O1)c1ccc(C)o1 (configuration not stated)	–	–	–	–	–	·	·
CC(=O)c1cc(-c2ccccc2)n(CCC(=O)Nc2ccc(C(C)C)cc2)c1C	·	–	–	?	·	·	·
CCc1ccc(Nc2ncc3c(n2)CC(c2ccc(OC)cc2)CC3=O)cc1 (configuration not stated)	18.3µM	·	·	0.517µM	3.98µM	?	–
O/N=C(/CI)c1ccc2ccccc2c1	·	–	–	·	·	·	·
COCCN(C(=O)COC(=O)c1cc2c(s1)CCC2)c1c(N)n(Cc2ccccc2)c(=O)[nH]c1=O	?	–	–	–	?	–	–
C[C@H]1C[C@@H]2[C@H]([C@@H](O)C[C@@]3(C)[C@H]2CC[C@]3(O)C(=O)CO)[C@@]2(C)C=CC(=O)C=C12	–	–	–	–	5.62µM!	–	–
O=C(O)CCC(=O)c1cccc2ccccc12	?	·	·	?	–	·	·
Cn1nc(C(F)(F)F)c2cc(NC(=O)OCc3ccc(C(C)(C)C)cc3)sc21	?	–	–	?	?	25µM	?
COc1ccc2c(C)cc(SCc3c(C)noc3C)nc2c1	–	–	–	–	6.31µM	22.3µM	–
CCCOc1ccc(/C=N/Nc2cccc([N+](=O)[O-])c2)c(O)c1	?	?	?	?	?	28µM	–
CCOC(=O)c1c(C)nc2c3ccccc3ccn12	?	–	–	–	7.08µM	–	–
CC(CCc1ccccc1)NCC(O)COc1ccccc1 (configuration not stated)	?	·	·	–	?	·	·
COc1ccc(NC(=O)CN2C(=O)C(c3ccc(C)cc3)=NC23CCCCCC3)cc1Cl	?	–	–	–	·	·	·
COc1cc(/C=C/C(=O)Nc2cccc(S(=O)(=O)N3CCOCC3)c2)ccc1OCC#N	·	·	·	·	?	2.8µM	–
COc1ccc(C(=O)CSc2nc(-c3ccccn3)nc(C)c2Cl)cc1	?	?	?	?	4.47µM	22.3µM	4.45µM
C=CCN1c2ccccc2[C@]23CCC(=O)N(CC4CC4)C2=NC(C(=O)OC)=C(C(=O)OC)[C@H]13	–	·	·	·	·	·	·
Cc1cccc2[nH]cc(/C=C3/C=Nc4ccccc43)c12	·	–	–	·	·	·	·
Cc1cc2oc(=O)cc(CN3CCN(S(=O)(=O)/C=C/c4ccccc4)CC3)c2cc1C	–	–	–	–	?	·	·
COC(=O)c1ccc(CN2CCc3ccc(NC(=O)c4ccncc4)cc3C2)cc1	?	–	–	–	8.91µM	14.1µM	?
CCc1ccc(-c2cc(C(=O)N/N=C/c3c[nH]c4ccccc34)[nH]n2)cc1	?	–	?	?	?	·	·
SMILES	Marburg entry inh	VACV Venus inh	Vaccinia mCherry	Lassa entry inh	HCV inh	HCV inh confirm	HCV host tox
CCC(=O)Nc1cc2c(cc1C(=O)CC)OCCO2	–	–	–	–	5.62µM	12.5µM	–
Cc1cc(C(=O)COC(=O)c2ccc(O)cc2O)c(C)n1-c1ccccc1	?	?	?	11.2µM	?	17.7µM	–
CCCCN1CCC(CCC(=O)c2cc(Cl)c(N)cc2OC)CC1	·	–	?	·	·	·	·
CC[C@@]1(C)Cc2c(sc3c2c(=O)n(C)c2nnc(SCc4ccccc4)n32)CO1	–	·	·	·	·	·	·
COc1ccc2c(c1OC)C(=O)N1C2SC[C@H]1C(=O)NC1CC1 (some centres not stated)	·	–	–	·	1µM	–	–
Cc1cccc(N2CCN(C(=O)Cn3ncc4c3-c3cc(C)ccc3OC4)CC2C)c1 (configuration not stated)	?	–	–	·	·	·	·
CCCCCCCCn1ccc(=N)cc1	?	–	–	?	0.891µM	1.77µM	2.23µM
Cc1cccc2cc(C#N)c(NCCCNS(=O)(=O)c3ccc(Cl)cc3)nc12	·	·	·	·	8.91µM	14.1µM	?
Cc1ccc([N+](=O)[O-])cc1S(=O)(=O)N1CCn2cccc2C1c1ccccc1F (configuration not stated)	·	–	–	?	·	·	·
C/C=C(\C)C(=O)NCCN1Cc2ccccc2OC(c2ccccc2OC)C1 (configuration not stated)	·	–	–	·	·	·	·
COc1ccc2nc(N3CCN(C(=O)C4COc5ccccc5O4)CC3)sc2c1 (configuration not stated)	?	–	–	–	?	·	·
COc1cccc2c1C(=O)/C(=C\c1ccc(N(C)C)cc1)C2	·	–	–	·	·	·	·
COc1cc(-c2nnc(-c3ccccc3)o2)cc(OC)c1OC	?	–	–	?	?	14.1µM	–
N#Cc1c2ccc(O)cc2n2ccccc12	?	–	?	?	7.08µM	22.3µM	–
COc1cc(OC)cc(C(=O)Nc2nc(-c3ccccc3)c(-c3ccccc3)o2)c1	20.6µM	·	·	?	7.08µM	12.5µM	–
COc1ccc(CCNC(=O)c2cc3c(=O)oc4ccc(C)cc4c3s2)cc1OC	–	–	–	–	·	·	·
CSc1ccc(NC(=O)Nc2cccn(Cc3ccccc3F)c2=O)cc1	·	?	?	·	3.55µM	8.87µM	–
FC(F)(F)c1ccncc1-c1nnnn1-c1ccc(Cl)cc1	?	–	–	–	–	·	·
CC(=O)N1CCN(Cc2nc3cc(NC(=O)c4ccc(Cl)cc4)ccc3n2C)CC1	–	–	–	–	3.55µM	14.1µM	22.3µM
CN1CCc2cccc3c2[C@H]1Cc1ccc(O)c(O)c1-3	–	–	–	?	?	·	·
COc1cc(CCC(=O)Nc2ccc(Cl)c(C(F)(F)F)c2)cc(OC)c1OC	?	–	–	–	?	·	·
COc1ccc([N+](=O)[O-])cc1NC(=O)c1ccco1	–	–	–	·	?	?	–
O=C(O)c1cnc(-c2ccccc2)nc1Oc1ccc(Cl)cc1	–	–	–	–	–	·	·
CCOC(=O)c1cnc2ccc(OCC)cc2c1N1CCN(c2ccccc2OC)CC1	?	–	?	?	?	·	·
COc1ccc(OC)c(NC(=O)/C=C/c2ccc(S(=O)(=O)N3CCOCC3)cc2)c1	–	–	–	–	?	11.2µM	?
C/C(=N\NC(=O)C1COc2ccccc2O1)c1ccccn1 (configuration not stated)	?	?	4.47µM	11.2µM	4.47µM	11.2µM	?
CCOCCc1nn2c(=O)cc(COC(=O)c3ccc(NC(=O)C(C)(C)C)cc3)nc2s1	·	–	–	–	·	·	·
COc1ccc(C(=O)CSc2nnc3ccc(-c4ccccn4)nn23)cc1	·	–	–	·	–	·	·
Cc1ccc2sc(N(CCCN(C)C)C(=O)c3ccc(Br)s3)nc2c1C	14.6µM	–	?	?	7.08µM	?	–
